Drawing on PubChem BioAssay (NCATS), this text covers Potency and outcome for 13 molecules.

Values without a mark were called inactive. Records with an inconclusive call do not appear. The source made the active and inactive calls. Unless noted, calls follow the shape of the dose curve; as a rule, active = well fitted curve in the direction sought with a large enough effect; inconclusive = small, poorly fitted or top-dose-only effect, or another doubt; inactive = no such curve, though single readings can be large; an effect the other way counts as inactive or inconclusive.

Assay [1] is described as follows: P-glycoprotein substrates identified in KB-8-5-11 adenocarcinoma cell line, qHTS therapeutic library screen (AID 1346987). Also: nearly all actives have a fitted effect of over 65% in size. Also: potency is read from the fitted curve at half-maximal effect. In outline:
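KB-8-5-11: colchicine-selected sub-line of KB-3-1 over-expressing P-gp; assay medium lacked colchicine. 72 h drug exposure at 37 degree C, CellTiter-Glo.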

The nature of assay [2]: qHTS of pediatric cancer cell lines to identify multiple opportunities for drug repurposing: Primary screen for DAOY cells (AID 1347090). Also: series mostly up to about 46 µM; nearly all actives have a fitted effect of over 55% in size. In outline:
(§1)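 Eight- or eleven-point concentration series, 48 h treatment at 37 degrees C in growth media; readout CellTiter-Glo luminescence. Potency and efficacy were taken from the concentration-response curves.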
Background: In qHTS, concentration-response curves come from the screen itself.

Assay [3] is described as follows: qHTS of pediatric cancer cell lines to identify multiple opportunities for drug repurposing: Primary screen for A673 cells (AID 1347092). Also: nearly all actives have a fitted effect of over 45% in size. Also: potency is read from the fitted curve at half-maximal effect. In outline:
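A673 cells (500-1,000 cells/well) were treated 48 hours at 37 degrees C with compounds at 11-point (0.78 nM to 46 µM) or 8-point (0.59 nM to 46 µM) dilutions. Viability read by CellTiter-Glo luminescence; concentration-response curves fitted.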

Assay [4] can be described thus: qHTS of pediatric cancer cell lines to identify multiple opportunities for drug repurposing: Primary screen for SK-N-MC cells (AID 1347093). Also: potency is read from the fitted curve at half-maximal effect. In outline:
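Metabolically active cells were quantified by ATP-dependent luminescence (CellTiter-Glo, 15 min at room temperature) following 48 h treatment. Cells had been plated at 500-1,000 per well and settled for 5 h beforehand.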

The nature of assay [5]: qHTS of pediatric cancer cell lines to identify multiple opportunities for drug repurposing: Primary screen for SK-N-SH cells (AID 1347098). Also: nearly all actives have a fitted effect of over 65% in size. Also: potency is read from the fitted curve at half-maximal effect. In outline: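 Cells (500-1,000/well) rested 5 h, then received compounds for 48 h; metabolically active cells were measured by CellTiter-Glo luminescence. Final concentrations spanned up to 46 µM (MIPE, 11-point) or 0.59 nM-46 µM (NPC, 8-point) in primary screens, 11-point in follow-ups.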

Assay [6] is described as follows: qHTS of pediatric cancer cell lines to identify multiple opportunities for drug repurposing: Primary screen for NB1643 cells (AID 1347099). Also: nearly all actives have a fitted effect of over 50% in size. In outline: (§2)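 Quantitative HTS format: each compound titrated (MIPE 11 points from 0.78 nM, NPC 8 points from 0.59 nM) onto cells plated 5 hours earlier. After 48 h at 37 degrees C, CellTiter-Glo luminescence was recorded.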

A short description of assay [7]: NS1 protein of Zika virus - qHTS assay to identify small molecule inhibitors in human HEK 293 cells (AID 1347053). Also: nearly all actives have a fitted effect of over 55% in size. Also: potency is read from the fitted curve at half-maximal effect. In outline: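 Inhibition of NS1 expression was scored in HEK 293 cells given compound 1 h ahead of MR766 virus (MOI = 0.5). Following 24 h at 37 C, two anti-NS1 antibodies generated a TR-FRET signal, scaled between uninfected and infected controls.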

Assay [8] in a line: qHTS of pediatric cancer cell lines to identify multiple opportunities for drug repurposing: Primary screen for SJ-GBM2 cells (AID 1347091). Also: potency is read from the fitted curve at half-maximal effect. In outline:
as §1

A short description of assay [9]: qHTS of pediatric cancer cell lines to identify multiple opportunities for drug repurposing: Primary screen for BT-37 cells (AID 1347094). Also: series mostly up to about 57 µM. In outline: as §2
The nature of assay [10]: qHTS of pediatric cancer cell lines to identify multiple opportunities for drug repurposing: Primary screen for NB-EBc1 cells (AID 1347095). In outline: as §2
Assay [11] can be described thus: qHTS of pediatric cancer cell lines to identify multiple opportunities for drug repurposing: Primary screen for U-2 OS cells (AID 1347096). Also: nearly all actives have a fitted effect of over 50% in size. In outline:
(§3)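 Cells (500-1,000/well) in growth media were settled 5 h at 37 degrees C, then given compounds for 48 h. Viability was read as CellTiter-Glo luminescence. Primary runs used MIPE at 11 points (0.78 nM-46 µM) and NPC at 8 points (0.59 nM-46 µM); follow-ups used 11 points.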

The nature of assay [12]: qHTS of pediatric cancer cell lines to identify multiple opportunities for drug repurposing: Primary screen for Saos-2 cells (AID 1347097). Also: nearly all actives have a fitted effect of over 40% in size. Also: potency is read from the fitted curve at half-maximal effect. In outline: as §2
A short description of assay [13]: qHTS of pediatric cancer cell lines to identify multiple opportunities for drug repurposing: Primary screen for LAN-5 cells (AID 1347100). Also: potency is read from the fitted curve at half-maximal effect. In outline:
as §3

In assay [14] the target is Parathyroid hormone/parathyroid hormone-related peptide receptor (Homo sapiens) (UniProt Q03431). In words: qHTS for PTHR1 Agonists: Optimization Screen against the NCGC LOPAC library (AID 1347079).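 Also: GloSensor cAMP luminescence in HEK-293 GP2 cells expressing human PTHR1 with IBMX.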 In outline: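 Compounds were tested across a qHTS titration. PTHR1-expressing GP2 cells report cAMP rises via GloSensor luminescence after 1 hr compound exposure at 37C with IBMX present.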
Parathyroid hormone/parathyroid hormone-related peptide receptor (Homo sapiens), sequence (Q03431 whole entry, looked up): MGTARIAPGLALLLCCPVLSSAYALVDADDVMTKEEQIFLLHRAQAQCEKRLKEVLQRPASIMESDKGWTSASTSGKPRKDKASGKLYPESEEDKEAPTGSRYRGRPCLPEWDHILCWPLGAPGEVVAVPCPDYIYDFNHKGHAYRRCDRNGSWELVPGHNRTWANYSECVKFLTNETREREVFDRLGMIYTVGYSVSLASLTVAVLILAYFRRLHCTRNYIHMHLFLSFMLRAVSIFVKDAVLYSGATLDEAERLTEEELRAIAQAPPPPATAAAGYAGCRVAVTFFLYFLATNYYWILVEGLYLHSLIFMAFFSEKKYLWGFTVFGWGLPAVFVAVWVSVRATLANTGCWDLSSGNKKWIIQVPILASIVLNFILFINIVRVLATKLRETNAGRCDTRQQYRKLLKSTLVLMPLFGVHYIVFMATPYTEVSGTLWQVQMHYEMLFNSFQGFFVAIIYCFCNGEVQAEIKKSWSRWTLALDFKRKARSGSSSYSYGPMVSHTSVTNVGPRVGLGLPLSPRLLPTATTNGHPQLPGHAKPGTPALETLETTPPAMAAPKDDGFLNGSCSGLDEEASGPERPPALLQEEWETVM

Assay [15] is described as follows: qHTS of pediatric cancer cell lines to identify multiple opportunities for drug repurposing: Primary screen for TC32 cells (AID 1347089). Also: nearly all actives have a fitted effect of over 60% in size. In outline:
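TC32 cells, 500-1,000/well in growth medium, compound-treated 48 h at 37 °C; viability from CellTiter-Glo luminescence. Primary screen: MIPE 11-point (0.78 nM–46 µM final), NPC 8-point (0.59 nM–46 µM final); confirmatory at 11-point dilutions.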

In assay [16] the target is Atrial natriuretic peptide receptor 2 (Homo sapiens) (UniProt P20594). In words: Natriuretic polypeptide receptor (hNpr2) antagonism - Pilot subtype selectivity assay (AID 1347050; calls by dose curve; also: potency is read from the fitted curve at half-maximal effect). In outline: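 cGMP-sensor HEK293/hNpr2 cells; 2% GloSensor reagent 2 h RT; compounds 30 min; baseline luminescence read; 1 nM hNppC agonist 20 min RT; final luminescence read by CCD camera. Antagonism = reduced post-agonist signal.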
Atrial natriuretic peptide receptor 2 (Homo sapiens), sequence (P20594 whole entry, looked up): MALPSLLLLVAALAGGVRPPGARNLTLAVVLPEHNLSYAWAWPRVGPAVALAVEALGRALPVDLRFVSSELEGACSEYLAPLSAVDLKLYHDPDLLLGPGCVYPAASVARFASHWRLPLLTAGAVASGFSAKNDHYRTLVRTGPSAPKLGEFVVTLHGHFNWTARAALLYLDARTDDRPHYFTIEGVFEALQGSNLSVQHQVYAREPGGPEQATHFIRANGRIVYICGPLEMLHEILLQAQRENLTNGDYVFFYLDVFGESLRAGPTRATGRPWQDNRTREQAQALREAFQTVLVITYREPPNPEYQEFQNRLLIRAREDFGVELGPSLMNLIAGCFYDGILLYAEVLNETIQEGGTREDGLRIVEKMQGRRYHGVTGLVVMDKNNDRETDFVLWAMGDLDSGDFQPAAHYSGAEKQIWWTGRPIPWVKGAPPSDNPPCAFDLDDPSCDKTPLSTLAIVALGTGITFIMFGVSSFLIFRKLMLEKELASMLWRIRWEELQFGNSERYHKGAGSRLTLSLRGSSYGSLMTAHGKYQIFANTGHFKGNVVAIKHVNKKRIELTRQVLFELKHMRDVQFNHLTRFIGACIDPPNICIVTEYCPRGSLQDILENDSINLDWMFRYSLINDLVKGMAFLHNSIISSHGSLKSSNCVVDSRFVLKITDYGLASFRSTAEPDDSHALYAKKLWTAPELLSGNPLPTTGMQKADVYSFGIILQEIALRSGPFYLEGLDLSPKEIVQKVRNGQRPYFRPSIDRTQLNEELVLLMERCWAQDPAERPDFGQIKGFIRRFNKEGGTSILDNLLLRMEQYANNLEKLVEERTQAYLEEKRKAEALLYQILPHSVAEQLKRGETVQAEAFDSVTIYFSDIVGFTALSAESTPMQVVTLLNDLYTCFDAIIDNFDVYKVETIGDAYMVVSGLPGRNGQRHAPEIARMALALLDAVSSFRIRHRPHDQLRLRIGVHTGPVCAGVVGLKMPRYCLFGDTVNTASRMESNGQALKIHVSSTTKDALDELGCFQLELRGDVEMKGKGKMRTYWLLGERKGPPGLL

For assay [17], the target named is Tyrosine-protein phosphatase non-receptor type substrate 1 (Homo sapiens) + Leukocyte surface antigen CD47 (Homo sapiens) (UniProt P78324+Q08722). In words: CD47-SIRPalpha protein protein interaction - LANCE assay qHTS validation (AID 1347057; active = well fitted curve in the direction sought with a large enough effect in the signal ratio, with a control signal flat, not every such curve was filed as active; the % refers to the signal ratio; also: series mostly up to about 38 µM). In outline:
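First, His-tagged CD47 and Eu-labelled anti-His antibody met the compound for 30 min; next, site-specifically biotinylated SIRPalpha was added for 30 min; finally streptavidin-APC was added before reading the TR-FRET ratio.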
In general terms: Time-resolved FRET reads energy transfer from a long-lived donor to a nearby acceptor.

Assay [18] can be described thus: Natriuretic polypeptide receptor (hNpr1) antagonism - Pilot counterscreen GloSensor control cell line (AID 1347045; calls by dose curve; also: series mostly up to about 38 µM). In outline: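 HEK293 cells carrying the GloSensor cGMP sensor (GIP/pGS-40F) were loaded with 2% GloSensor reagent for 2 h, exposed to compounds for 30 min, and then stimulated with 50 uM sodium nitroprusside for 20 min at room temperature.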

Tyrosine-protein phosphatase non-receptor type substrate 1 (Homo sapiens) + Leukocyte surface antigen CD47 (Homo sapiens), sequence (P78324 whole entry, looked up): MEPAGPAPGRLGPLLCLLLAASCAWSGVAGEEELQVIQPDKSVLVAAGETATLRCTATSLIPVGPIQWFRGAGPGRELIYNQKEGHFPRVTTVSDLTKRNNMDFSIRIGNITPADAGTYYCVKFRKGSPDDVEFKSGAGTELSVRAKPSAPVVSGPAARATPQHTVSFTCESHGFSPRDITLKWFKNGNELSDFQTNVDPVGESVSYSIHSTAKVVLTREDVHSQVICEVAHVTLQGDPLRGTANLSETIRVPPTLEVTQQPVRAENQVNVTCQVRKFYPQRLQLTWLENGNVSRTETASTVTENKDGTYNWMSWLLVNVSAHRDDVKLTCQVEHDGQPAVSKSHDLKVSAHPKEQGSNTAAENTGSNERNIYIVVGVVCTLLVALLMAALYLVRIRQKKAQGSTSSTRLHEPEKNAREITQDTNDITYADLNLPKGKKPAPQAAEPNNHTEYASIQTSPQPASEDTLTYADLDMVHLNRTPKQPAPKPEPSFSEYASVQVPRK
Tyrosine-protein phosphatase non-receptor type substrate 1 (Homo sapiens) + Leukocyte surface antigen CD47 (Homo sapiens), sequence (Q08722 whole entry, looked up): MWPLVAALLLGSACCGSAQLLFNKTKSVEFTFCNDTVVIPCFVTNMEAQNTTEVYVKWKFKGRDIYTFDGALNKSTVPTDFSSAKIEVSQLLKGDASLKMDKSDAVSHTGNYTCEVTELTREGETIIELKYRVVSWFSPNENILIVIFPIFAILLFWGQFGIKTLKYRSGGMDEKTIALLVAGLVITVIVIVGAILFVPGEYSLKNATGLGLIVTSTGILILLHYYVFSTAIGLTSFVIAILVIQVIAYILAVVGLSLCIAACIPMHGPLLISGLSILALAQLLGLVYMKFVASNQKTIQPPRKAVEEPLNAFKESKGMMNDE

As for `COc1ccc2cc1Oc1ccc(cc1)C[C@H]1c3c(cc4c(c3Oc3cc5c(cc3OC)CCN(C)[C@@H]5C2)OCO4)CCN1C`, the Potency in assay [1] is 20.6 µM (active); in assay [3], 13.3 µM (active); in assay [4], 15 µM (active); in [5], 12.2 µM (active). Also, the Potency result in assay [2] and in [6] was “inactive” in each case.
On to `CC1=C(C/C=C(\C)CCC[C@H](C)CCC[C@H](C)CCCC(C)C)C(=O)c2ccccc2C1=O`, for which the Potency entry in assay [1], in assay [7], in assay [8], in [3], in [4] and in assay [9] was “inactive” each time. The Potency result in [10], in assay [11], in assay [12], in assay [5], in [6] and in assay [13] was “inactive” in each case.
In the case of `O=C(O)c1ccccc1-c1ccc(C(F)(F)F)cc1`, the Potency result in [1], in assay [7], in [8], in assay [4], in [9] and in [10] was “inactive” each time. Moreover, the Potency entry in [11], in assay [12], in assay [5], in assay [6] and in assay [13] was “inactive” throughout.
In the case of `CNCCC(Oc1ccc(C(F)(F)F)cc1)c1ccccc1` (stereo not given), the Potency result in assay [7], in assay [14], in [15], in assay [10], in assay [11] and in [13] was “inactive” throughout.
Take `OCCN1CCN(CCCN2c3ccccc3Sc3ccc(Cl)cc32)CC1`: the Potency was 16.5 µM (active) in [16]; 21.1 µM (active) in [8]; 21.1 µM (active) in assay [3]; 11.9 µM (active) in assay [12]; 23.7 µM (active) in [13]. The Potency result in assay [14] and in assay [11] was “inactive” in each case.
With `CC1=C(/C=C/C(C)=C/C=C/C(C)=C/C(=O)O)C(C)(C)CCC1`, the Potency result in assay [16], in assay [7], in [14], in assay [15], in [2] and in [8] was “inactive” each time. Also, the Potency result in assay [3], in assay [9], in [10], in assay [11], in assay [12] and in assay [6] was “inactive” each time. Besides, in assay [13], the Potency result was “inactive”. In addition, in assay [17], the outcome was inactive.
Consider `CCN(CC)C(C)CN1c2ccccc2Sc2ccccc21` (stereo not given), for which the outcome in assay [18] and in assay [17] was inactive. Further, the Potency result in [16], in [7], in assay [14], in [15], in assay [2] and in assay [8] was “inactive” each time. For the same molecule, the Potency entry in assay [3], in assay [9], in assay [10], in assay [11], in assay [12] and in assay [6] was “inactive” each time. In assay [13], the Potency entry was “inactive”.
On to `CNCCCC1c2ccccc2C=Cc2ccccc21`, for which the outcome in assay [18] and in [17] was inactive. Moreover, the Potency result in assay [7], in assay [14], in [15], in [10] and in assay [6] was “inactive” each time. In addition, in assay [4], the Potency was 11.9 µM (active).
As for `O=Cc1ccccc1C=O`, the Potency result in assay [7], in assay [2], in assay [8], in assay [3], in assay [4] and in assay [9] was “inactive” each time. Further, the Potency entry in assay [10], in assay [11], in assay [12], in assay [6] and in assay [13] was “inactive” each time.
For the molecule `CC(CN1c2ccccc2Sc2ccccc21)N(C)C` (stereo not given), the Potency entry in assay [16], in assay [7], in assay [14], in [15], in [2] and in assay [8] was “inactive” in each case. The Potency entry in [3], in [9], in assay [10], in assay [11], in assay [6] and in assay [13] was “inactive” throughout. Moreover, the result in assay [17] was inactive.
For the molecule `COCCOC(=O)C1=C(C)NC(C)=C(C(=O)OC/C=C/c2ccccc2)C1c1cccc([N+](=O)[O-])c1` (stereo not given), the Potency result in [16], in assay [14], in [15], in assay [2] and in assay [6] was “inactive” throughout. Further, the outcome in assay [17] was inactive.
As for `CC(C)NC[C@H](O)c1ccc(O)c(O)c1`, the molecule was called inactive in assay [18] and in [17]. Also, the Potency entry in assay [16] and in assay [7] was “inactive” in each case.
As for `CN(C)CCCN1c2ccccc2Sc2ccc(Cl)cc21`, the outcome in [18] and in [17] was inactive. The Potency in [16] was 14.7 µM (active); in [7] it was 7.08 µM (active); in assay [5] it was 6.12 µM (active). The Potency entry in assay [14] and in assay [11] was “inactive” each time.
